Assay results reported in the supplement of paper PMC8728848.
The entries come from a sample that favours the strongest signals as a whole.

Legend:
Experiment in all cases: glycan array binding signal (z-score within array); higher = stronger binding
Details in all cases: glycan notation: IUPAC condensed, linker removed
Fuc(a1-2)Gal = target: Fuc(a1-2)Gal
Method in brief: (§1)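 Columns mapping to the same glycan were averaged after glycan names were converted to IUPAC-condensed notation. The data come from 3228 arrays in the Consortium for Functional Glycomics database, limited to those with an available protein sequence. Binding is reported as a within-array Z-score averaged across arrays of one protein sequence and across linkers.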

[1] = target: Fuc(a1-2)Gal(b1-4)GlcNAc(b1-2)Man(a1-3)[Fuc(a1-2)Gal(b1-4)GlcNAc(b1-2)Man(a1-6)]Man(b1-4)GlcNAc(b1-4)[Fuc(a1-6)]GlcNAc
Method in brief: as §1

[2] = target: Fuc(a1-2)Gal(b1-4)GlcNAc(b1-6)GalNAc
Method in brief: as §1

[3] = target: Fuc(a1-2)Gal(b1-4)[Fuc(a1-3)]GlcNAc(b1-3)Gal(b1-4)[Fuc(a1-3)]GlcNAc(b1-3)Gal(b1-4)[Fuc(a1-3)]GlcNAc
Method in brief: as §1

[4] = target: Fuc(a1-2)Gal6S(b1-3)GlcNAc6S
Method in brief: as §1

[5] = target: Fuc(a1-2)[Gal(a1-3)]Gal(b1-3)GlcNAc
Method in brief: as §1

[6] = target: Fuc(a1-2)[Gal(a1-3)]Gal(b1-4)GlcNAc
Method in brief: as §1

[7] = target: Fuc(a1-2)[Gal(a1-3)]Gal(b1-4)GlcNAc(b1-2)Man(a1-3)[Fuc(a1-2)[Gal(a1-3)]Gal(b1-4)GlcNAc(b1-2)Man(a1-6)]Man(b1-4)GlcNAc(b1-4)[Fuc(a1-6)]GlcNAc
Method in brief: as §1

[8] = target: Fuc(a1-2)[GalNAc(a1-3)]Gal(b1-4)GlcNAc(b1-2)Man(a1-3)[Fuc(a1-2)[GalNAc(a1-3)]Gal(b1-4)GlcNAc(b1-2)Man(a1-6)]Man(b1-4)GlcNAc(b1-4)GlcNAc
Method in brief: as §1

[9] = target: Fuc(a1-3)[Gal(b1-4)]GlcNAc(b1-6)[Gal(b1-3)GlcNAc(b1-3)]Gal(b1-4)Glc
Method in brief: as §1

[10] = target: Gal(a1-3)Gal(b1-4)GlcNAc(b1-2)Man(a1-3)[Gal(a1-3)Gal(b1-4)GlcNAc(b1-2)Man(a1-6)]Man(b1-4)GlcNAc(b1-4)GlcNAc
Method in brief: as §1

[11] = target: Gal(a1-3)Gal(b1-4)GlcNAc(b1-3)GalNAc
Method in brief: as §1

Gal(b1-2)Gal = target: Gal(b1-2)Gal
Method in brief: as §1

Gal(b1-3)Gal = target: Gal(b1-3)Gal
Method in brief: as §1

Gal(b1-3)GlcNAc = target: Gal(b1-3)GlcNAc
Method in brief: as §1

[12] = target: Gal(b1-3)GlcNAc(b1-3)Gal(b1-4)GlcNAc
Method in brief: as §1

[13] = target: Gal(b1-3)GlcNAc(b1-3)Gal(b1-4)GlcNAc(b1-3)Gal(b1-4)GlcNAc(b1-2)[Gal(b1-3)GlcNAc(b1-3)Gal(b1-4)GlcNAc(b1-3)Gal(b1-4)GlcNAc(b1-6)]Man(a1-6)[Gal(b1-3)GlcNAc(b1-3)Gal(b1-4)GlcNAc(b1-3)Gal(b1-4)GlcNAc(b1-2)Man(a1-3)]Man(b1-4)GlcNAc(b1-4)[Fuc(a1-6)]GlcNAc
Method in brief: as §1

[14] = target: Gal(b1-3)[Fuc(a1-4)]GlcNAc
Method in brief: as §1

[15] = target: Gal(b1-3)[Fuc(a1-4)]GlcNAc(b1-2)Man
Method in brief: as §1

[16] = target: Gal(b1-3)[GlcNAc(b1-6)]GalNAc
Method in brief: as §1

Gal(b1-4)GlcNAc = target: Gal(b1-4)GlcNAc
Method in brief: as §1

[17] = target: Gal(b1-4)GlcNAc(b1-2)Man(a1-3)[GlcNAc(b1-4)][Gal(b1-4)GlcNAc(b1-2)Man(a1-6)]Man(b1-4)GlcNAc(b1-4)GlcNAc
Method in brief: as §1

[18] = target: Gal(b1-4)GlcNAc(b1-2)[Gal(b1-4)GlcNAc(b1-4)]Man(a1-3)[Gal(b1-4)GlcNAc(b1-2)[Gal(b1-4)GlcNAc(b1-6)]Man(a1-6)]Man(b1-4)GlcNAc(b1-4)GlcNAc
Method in brief: as §1

[19] = target: Gal(b1-4)GlcNAc(b1-3)Gal(b1-4)Glc
Method in brief: as §1

[20] = target: Gal(b1-4)GlcNAc(b1-3)Gal(b1-4)GlcNAc(b1-3)[Gal(b1-4)GlcNAc(b1-3)Gal(b1-4)GlcNAc(b1-6)]GalNAc
Method in brief: as §1

[21] = target: Gal(b1-4)GlcNAc(b1-3)GalNAc
Method in brief: as §1

Gal3S(b1-3)GalNAc = target: Gal3S(b1-3)GalNAc
Method in brief: as §1

Gal3S(b1-4)Glc = target: Gal3S(b1-4)Glc
Method in brief: as §1

[22] = target: Gal3S(b1-4)[Fuc(a1-3)]GlcNAc6S
Method in brief: as §1

Gal3S6S(b1-4)GlcNAc6S = target: Gal3S6S(b1-4)GlcNAc6S
Method in brief: as §1

Gal6S(b1-3)GlcNAc6S = target: Gal6S(b1-3)GlcNAc6S
Method in brief: as §1

GalNAc(a1-3)Gal = target: GalNAc(a1-3)Gal
Method in brief: as §1

[23] = target: Glc(a1-6)Glc(a1-6)Glc(a1-6)Glc
Method in brief: as §1

[24] = target: GlcNAc(a1-4)Gal(b1-4)GlcNAc(b1-3)Gal(b1-4)[Fuc(a1-3)]GlcNAc(b1-3)Gal(b1-4)[Fuc(a1-3)]GlcNAc
Method in brief: as §1

[25] = target: GlcNAc(b1-2)Gal(b1-3)GalNAc
Method in brief: as §1

[26] = target: GlcNAc(b1-2)[GlcNAc(b1-4)]Man(a1-3)[GlcNAc(b1-4)][GlcNAc(b1-2)[GlcNAc(b1-6)]Man(a1-6)]Man(b1-4)GlcNAc(b1-4)[Fuc(a1-6)]GlcNAc
Method in brief: as §1

[27] = target: GlcNAc(b1-2)[GlcNAc(b1-6)]Man(a1-6)[GlcNAc(b1-2)Man(a1-3)]Man(b1-4)GlcNAc(b1-4)[Fuc(a1-6)]GlcNAc
Method in brief: as §1

[28] = target: GlcNAc(b1-2)[GlcNAc(b1-6)]Man(a1-6)[GlcNAc(b1-4)][GlcNAc(b1-2)Man(a1-3)]Man(b1-4)GlcNAc(b1-4)GlcNAc
Method in brief: as §1

[29] = target: GlcNAc(b1-3)Gal(b1-4)GlcNAc(b1-3)Gal(b1-4)GlcNAc(b1-3)Gal(b1-4)GlcNAc(b1-3)Gal(b1-4)GlcNAc(b1-2)Man(a1-3)[GlcNAc(b1-3)Gal(b1-4)GlcNAc(b1-3)Gal(b1-4)GlcNAc(b1-3)Gal(b1-4)GlcNAc(b1-3)Gal(b1-4)GlcNAc(b1-2)Man(a1-6)]Man(b1-4)GlcNAc(b1-4)[Fuc(a1-6)]GlcNAc
Method in brief: as §1

[30] = target: GlcNAc(b1-3)Gal(b1-4)GlcNAc(b1-3)Gal(b1-4)GlcNAc(b1-3)Gal(b1-4)GlcNAc(b1-3)Gal(b1-4)GlcNAc(b1-2)[GlcNAc(b1-3)Gal(b1-4)GlcNAc(b1-3)Gal(b1-4)GlcNAc(b1-3)Gal(b1-4)GlcNAc(b1-3)Gal(b1-4)GlcNAc(b1-6)]Man(a1-6)[GlcNAc(b1-3)Gal(b1-4)GlcNAc(b1-3)Gal(b1-4)GlcNAc(b1-3)Gal(b1-4)GlcNAc(b1-3)Gal(b1-4)GlcNAc(b1-2)Man(a1-3)]Man(b1-4)GlcNAc(b1-4)[Fuc(a1-6)]GlcNAc
Method in brief: as §1

[31] = target: GlcNAc(b1-3)Gal(b1-4)GlcNAc(b1-6)[Gal(b1-3)]GalNAc
Method in brief: as §1

Man(b1-4)GlcNAc = target: Man(b1-4)GlcNAc
Method in brief: as §1

[32] = target: Neu5Ac(a2-3)Gal(b1-3)GlcNAc(b1-3)Gal(b1-4)GlcNAc
Method in brief: as §1

[33] = target: Neu5Ac(a2-3)Gal(b1-3)[Fuc(a1-4)]GlcNAc(b1-3)Gal(b1-4)[Fuc(a1-3)]GlcNAc
Method in brief: as §1

[34] = target: Neu5Ac(a2-3)Gal(b1-4)GlcNAc(b1-2)Man
Method in brief: as §1

[35] = target: Neu5Ac(a2-3)Gal(b1-4)GlcNAc(b1-2)[Neu5Ac(a2-3)Gal(b1-4)GlcNAc(b1-4)]Man(a1-3)[GlcNAc(b1-4)][Neu5Ac(a2-3)Gal(b1-4)GlcNAc(b1-4)Man(a1-6)]Man(b1-4)GlcNAc(b1-4)GlcNAc
Method in brief: as §1

[36] = target: Neu5Ac(a2-3)Gal(b1-4)GlcNAc(b1-3)Gal
Method in brief: as §1

[37] = target: Neu5Ac(a2-3)Gal(b1-4)GlcNAc(b1-3)Gal(b1-4)GlcNAc(b1-2)Man(a1-3)[Neu5Ac(a2-3)Gal(b1-4)GlcNAc(b1-3)Gal(b1-4)GlcNAc(b1-2)Man(a1-6)]Man(b1-4)GlcNAc(b1-4)GlcNAc
Method in brief: as §1

[38] = target: Neu5Ac(a2-3)Gal(b1-4)GlcNAc(b1-3)[Neu5Ac(a2-3)Gal(b1-4)GlcNAc(b1-6)]GalNAc
Method in brief: as §1

[39] = target: Neu5Ac(a2-3)[GalNAc(b1-4)]Gal(b1-4)GlcNAc
Method in brief: as §1

[40] = target: Neu5Ac(a2-3)[GalNAc(b1-4)]Gal(b1-4)GlcNAc(b1-3)GalNAc
Method in brief: as §1

[41] = target: Neu5Ac(a2-6)Gal(b1-4)GlcNAc(b1-2)Man(a1-6)[Gal(b1-4)GlcNAc(b1-2)Man(a1-3)]Man(b1-4)GlcNAc(b1-4)GlcNAc
Method in brief: as §1

[42] = target: Neu5Ac(a2-8)Neu5Ac(a2-3)[GalNAc(b1-4)]Gal(b1-4)Glc
Method in brief: as §1

[43] = target: Neu5Ac9Ac(a2-6)Gal(b1-4)GlcNAc
Method in brief: as §1

[44] = target: Neu5Gc(a2-3)Gal(b1-3)GlcNAc
Method in brief: as §1

B1: Tp0751, 83732 (protein)
chain: MSYYHHHHHHLESTSLYKKAGFQHGHVPPRRIPPHDTFGALPTAALPSNARDTAAHPSDTADNTSGSSTTTDPRSHGNAPPAPVGGAAQTHTQPPVQTAMRIALWNRATHGEQGALQHLLAGLWIQTEISPNSGDIHPLLFFDREHAEITFSRASVQEIFLVDSAHTHRKTVSFLTRNTAISSIRRRLEVTFESHEVIHVRAVEDVARLKIGSTSMWDGQYTRYHAGPASAPSP
glycan array binding signal (z-score) (Fuc(a1-2)Gal): -0.265
glycan array binding signal (z-score) [1]: 1.64
glycan array binding signal (z-score) [2]: -0.071
glycan array binding signal (z-score) [3]: 0.013
glycan array binding signal (z-score) [4]: 1.11
glycan array binding signal (z-score) [5]: 1.77
glycan array binding signal (z-score) [6]: 0.066
glycan array binding signal (z-score) [7]: -0.276
glycan array binding signal (z-score) [8]: 0.638
glycan array binding signal (z-score) [9]: 0.413
glycan array binding signal (z-score) [10]: 0.262
glycan array binding signal (z-score) [11]: -0.025
glycan array binding signal (z-score) (Gal(b1-2)Gal): 2.31
glycan array binding signal (z-score) (Gal(b1-3)Gal): 0.017
glycan array binding signal (z-score) (Gal(b1-3)GlcNAc): -0.323
glycan array binding signal (z-score) [12]: -0.382
glycan array binding signal (z-score) [13]: -0.07
glycan array binding signal (z-score) [14]: -0.004
glycan array binding signal (z-score) [15]: -0.163
glycan array binding signal (z-score) [16]: -0.373
glycan array binding signal (z-score) (Gal(b1-4)GlcNAc): 0.21
glycan array binding signal (z-score) [17]: -0.493
glycan array binding signal (z-score) [18]: 0.31
glycan array binding signal (z-score) [19]: -0.441
glycan array binding signal (z-score) [20]: 1.78
glycan array binding signal (z-score) [21]: -0.427
glycan array binding signal (z-score) (Gal3S(b1-3)GalNAc): 3.13
glycan array binding signal (z-score) (Gal3S(b1-4)Glc): 5.83
glycan array binding signal (z-score) [22]: 1.94
glycan array binding signal (z-score) (Gal3S6S(b1-4)GlcNAc6S): 2.54
glycan array binding signal (z-score) (Gal6S(b1-3)GlcNAc6S): 2.18
glycan array binding signal (z-score) (GalNAc(a1-3)Gal): -0.699
glycan array binding signal (z-score) [23]: 1.24
glycan array binding signal (z-score) [24]: 1.63
glycan array binding signal (z-score) [25]: -0.378
glycan array binding signal (z-score) [26]: -0.299
glycan array binding signal (z-score) [27]: 0.781
glycan array binding signal (z-score) [28]: -0.584
glycan array binding signal (z-score) [29]: -0.326
glycan array binding signal (z-score) [30]: -0.088
glycan array binding signal (z-score) [31]: -0.81
glycan array binding signal (z-score) (Man(b1-4)GlcNAc): -0.599
glycan array binding signal (z-score) [32]: 0.058
glycan array binding signal (z-score) [33]: 0.658
glycan array binding signal (z-score) [34]: 6.75
glycan array binding signal (z-score) [35]: -0.386
glycan array binding signal (z-score) [36]: -0.332
glycan array binding signal (z-score) [37]: 0.542
glycan array binding signal (z-score) [38]: -0.246
glycan array binding signal (z-score) [39]: -0.76
glycan array binding signal (z-score) [40]: 0.098
glycan array binding signal (z-score) [41]: -0.478
glycan array binding signal (z-score) [42]: -0.022
glycan array binding signal (z-score) [43]: -0.145
glycan array binding signal (z-score) [44]: 0.052
